The values that follow come from PubChem BioAssay (NCATS).

Assay [1] has as its system Tov-21-G. Briefly: Primary qHTS to identify gynecologic anti-cancer compounds using libraries of approved drugs and bioactive compounds (AID 1345084). Note: nearly all actives have a fitted effect of over 55% in size. The following applies: Gynecologic cancer cell panel viability, ATPlite luminescence, 48 h; series mostly up to 57.5 µM. The procedure, abridged:
(§1)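 Cell viability after 48 h drug treatment, ATPlite luminescence readout; five doses.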
(Quantitative high-throughput screening tests each substance at several concentrations.)

Assay [2] relates to Tov112D. Described as above. Conditions: Gynecologic cancer cell panel viability, ATPlite luminescence, 48 h; series mostly up to 57.5 µM. Put shortly: as §1
In general terms: In ATP-based viability assays light output follows the ATP content of the culture.

Assay [3] can be described thus: qHTS assay to identify inhibitors of the type 1 interferon - major histocompatibility complex class I in skeletal muscle: Counter screen cell viability and HiBit confirmation (AID 1347412). For all read-outs here: nearly all actives have a fitted effect of over 60% in size. The following applies: iHSKM muscle cells + IFN-b, HiBiT or CellTiter-Glo, 24 h; for activity change, negative = inhibition: at 45.9 µM (top of the series). The procedure, abridged:
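Human myoblast knock-in line, 4.0 ng/ml IFN-beta stimulation, 24 h compound treatment. Endpoints: HiBiT lytic luminescence (HLA-B level) and CellTiter Glo (ATP). Dosing 12 concentrations, 3-fold steps, 46 uM highest final.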

Assay [4] concerns PA-1. Briefly: Primary qHTS to identify gynecologic anti-cancer compounds using libraries of approved drugs and bioactive compounds (AID 1345084). Note: nearly all actives have a fitted effect of over 55% in size. The following applies: Gynecologic cancer cell panel viability, ATPlite luminescence, 48 h; series mostly up to 57.5 µM. Put shortly: as §1
The subject of assay [5] is SKOV3. The description is as above. Conditions: Gynecologic cancer cell panel viability, ATPlite luminescence, 48 h; series mostly up to 57.5 µM. Put shortly:
as §1

The nature of assay [6]: Drug repurposing screens with cells derived from glioblastoma tumor samples (AID 1345199). Note: nearly all actives have a fitted effect of over 40% in size. Conditions: GBM patient neurospheres viability, ATP luminescence, 48 h. Put shortly: (§2)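 Primary testing used CD133+ neurospheres from four GBM patients, seven concentrations, 48 h exposure and ATP-based viability; confirmation added three slower-growing patient lines.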
For assay [7], the system named is astro. Described as above. The following applies: viability, ATP luminescence, 48 h; series mostly up to 45.9 µM. The procedure, abridged: as §2

Values joined by “and” are separate entries in the source; they are usually repeats but may differ in a detail not shown here. Equal entries are not always repeated. Results filed as inconclusive are left out. A number with no mark means an inactive call. Active and inactive are the calls of the source. Calls come from the whole dose curve; as a rule, active = well fitted curve in the direction sought with a large enough effect; inconclusive = small, poorly fitted or top-dose-only effect, or another doubt; inactive = no such curve, though single readings can be large; an effect the other way counts as inactive or inconclusive.
% is set by controls: 0 for no effect and ±100 for the full control effect; potency is the fitted concentration of half-maximal effect.

In the case of `Cc1ccc(C(N)=O)cc1Nc1nccc(-c2cn(C(C)C)c3cnccc23)n1`, the results for the Potency in assay [1], in assay [2] and in assay [3] (HiBiT) were 14.1 µM (active), 17.8 µM (active) and 2.49 µM (active), respectively. In assay [3] (Viability), the activity change, negative = inhibition is 26.3%.

In the case of `COc1cccc2nc(-c3cccs3)nc(NN3C(=O)C=C(C)C3=O)c12`, the values for the Potency in assay [4], in assay [2] and in assay [3] (HiBiT) were 1.58 µM (active), 0.891 µM (active) and 2.79 µM (active), respectively. Further, the activity change, negative = inhibition in assay [3] (Viability) was 41.4%.

For `Cc1c(C)n(Cc2ccc(-c3ccccc3C(=O)O)cc2)c2ccc(C(=O)N[C@@H](C)c3ccc([N+](=O)[O-])cc3)cc12`, the Potency entry in assay [1] and in assay [2] was “inactive” throughout.

Take `C[C@@H]1COC(Nc2ccc3ncnc(Nc4ccc(OCc5nccs5)c(Cl)c4)c3c2)=N1`: the Potency in assay [5] was 14.1 µM (active). In assay [3] (Viability), the activity change, negative = inhibition was -24%.

With `CCOC(=O)C1=C(C)NC2=C(C(=O)CC(C)(C)C2)C1c1ccc(-c2ccccc2)cc1` (centres undefined), the Potency in assay [5] was 10 µM (active); in assay [2], 31.6 µM (active); in assay [3] (HiBiT), 2.49 µM (active). In addition, in assay [3] (Viability), the activity change, negative = inhibition was -16.2%.

Regarding `O=C(O)C1(Cc2cccc(Nc3nccs3)n2)CCC(Oc2cccc(Cl)c2F)CC1` (centres undefined), the Potency in assay [2] was 1 µM (active).

In the case of `CC[C@@H]1C(=O)N(C)c2cnc(Nc3ccc(C(=O)NC4CCC(N5CCN(CC6CC6)CC5)CC4)cc3OC)nc2N1C(C)C` (some centres undefined), the figures for the Potency in assay [4] and in assay [3] (HiBiT) were 0.251 µM (active) and 6.25 µM (active), respectively.

Take `CS(=O)(=O)N1CCN(Cc2cc3nc(-c4cccc5[nH]ncc45)nc(N4CCOCC4)c3s2)CC1`: in assay [5], the Potency was 2.51 µM (active). Moreover, in assay [2], the Potency entry was “inactive”.

As to `COc1cc2c(Oc3ccc(-c4cnc(Nc5ccc(F)cc5)n(C)c4=O)cc3F)ccnc2cc1OCCCN1CCOCC1`, in assay [5], the Potency entry was “inactive”.

Take `CN1CCN(Cc2ccc(NC(=O)Nc3ccc(Oc4cc(NC(=O)C5CC5)ncn4)cc3)cc2C(F)(F)F)CC1`: the Potency is 0.794 µM (active) in assay [4], 0.708 µM (active) in assay [2] and 0.442 µM (active) in assay [3] (HiBiT). Also, the activity change, negative = inhibition in assay [3] (Viability) was 13.9%.

Turning to `Cn1cc(-c2[nH]c3cc(NC(=O)[C@H](N)C4CCCCC4)cc4c3c2C=NNC4=O)cn1`, the results for the Potency in assay [5] and in assay [1] were 7.08 µM (active) and 10 µM (active), respectively.

As to `Cn1c2ccccc2c2c3c(c4c5ccccc5n(CCC#N)c4c21)CNC3=O`, the Potency in assay [5] was 17.8 µM (active). In addition, the Potency entry in assay [2] was “inactive”.

Take `Cc1nc2ccc(CN(C)c3ccc(C(=O)N[C@@H](CCC(=O)O)C(=O)O)s3)cc2c(=O)[nH]1`: the Potency entry in assay [5] and in assay [7] was “inactive” throughout. Also, in assay [2], the Potency was 0.316 µM (active). The activity, negative = cell killing is -5.32% and -11.6% in assay [6] (at 45.9 µM (top of the series), tumour line D); 0.947% and 1.27% in assay [6] (at 46.1 µM (top of the series), tumour line C).

As for `NC(=O)c1cccc2cn(-c3ccc([C@@H]4CCCNC4)cc3)nc12`, the Potency entry in assay [5] and in assay [1] was “inactive” in each case.

Consider `Cc1cc(Nc2cc(N3CCN(C)CC3)nc(Sc3ccc(NC(=O)C4CC4)cc3)n2)n[nH]1`, for which the Potency result in assay [1] is “inactive”.

As to `COc1cc(-c2nn(C3CCC(N4CCN(C(C)=O)CC4)CC3)c3ncnc(N)c23)ccc1NC(=O)c1cc2ccccc2n1C` (centres undefined), the Potency entry in assay [5] and in assay [2] was “inactive” throughout.

As to `CC(C)CC(=O)Nc1n[nH]c2c1CN(C(=O)C1CCN(C)CC1)C2(C)C`, the Potency in assay [4] is 0.447 µM (active); in assay [2] it was 7.94 µM (active); in assay [3] (HiBiT) it was 0.701 µM (active). For the same compound, the activity change, negative = inhibition in assay [3] (Viability) was 10.8%.

Turning to `NCC(=O)Nc1ccc(-n2nc(C(F)(F)F)cc2-c2ccc3c(ccc4ccccc43)c2)cc1`, the Potency result in assay [5] and in assay [2] was “inactive” each time.

Take `Cc1c(NC(=O)OC[C@@H]2COCCN2)cn2ncnc(Nc3ccc4c(cnn4Cc4cccc(F)c4)c3)c12`: the Potency result in assay [1] and in assay [2] was “inactive” in each case.

Turning to `O=C(c1ccc(Nc2nccc(-c3cc4ccccc4s3)n2)cc1)N1CCC(N2CCCC2)CC1`, the Potency is 25.1 µM (active) in assay [5], 28.2 µM (active) in assay [1] and 17.6 µM (active) in assay [3] (HiBiT). The Potency result in assay [2] was “inactive”.

For `O=C(O)c1ccc2c(c1)nc(Nc1cccc(Cl)c1)c1ccncc12`, in assay [1], the Potency was 22.4 µM (active).

Regarding `COC(=O)c1ccc2c(C(=Nc3ccc(N(C)C(=O)CN4CCN(C)CC4)cc3)c3ccccc3)c(O)[nH]c2c1`, the Potency result in assay [5] and in assay [2] was “inactive” each time.

`Cc1cc(CN2CCN(c3c(Br)cnc4nc(-c5ccc(N6CCN(C)CC6)cc5)[nH]c34)CC2)no1`: the Potency entry in assay [5] was “inactive”. The Potency is 8.83 µM (active) in assay [3] (HiBiT) and 11.1 µM (active) in assay [3] (Viability).

Take `CCc1c2c(nc3ccc(O)cc13)-c1cc3c(c(=O)n1C2)COC(=O)[C@]3(O)CC`: the results for the Potency in assay [1] and in assay [3] (HiBiT) were 3.16 µM (active) and 1.4 µM (active), respectively. Moreover, in assay [3] (Viability), the activity change, negative = inhibition is -11.1%.

In the case of `CC1(C)CCC(c2ccc(Cl)cc2)=C(CN2CCN(c3ccc(C(=O)NS(=O)(=O)c4ccc(N[C@H](CCN5CCOCC5)CSc5ccccc5)c(S(=O)(=O)C(F)(F)F)c4)cc3)CC2)C1`, in assay [1], the Potency entry is “inactive”.

Turning to `COC(=O)C1=C(C)NC(C)=C(C(=O)OCCN2CCN(C(c3ccccc3)c3ccccc3)CC2)C1c1cccc([N+](=O)[O-])c1` (centres undefined), the Potency result in assay [1], in assay [2] and in assay [7] was “inactive” in each case. In assay [6] (at 45.9 µM (top of the series), tumour line B), the activity, negative = cell killing was -14.4%. In addition, the Potency in assay [6] (tumour line A) was 3.16 µM (active); in assay [6] (tumour line C), 16.4 µM (active); in assay [6] (tumour line D), 15.8 µM (active).

With `Fc1cc(-c2cccc3ncc(-c4cnn(C5CCNCC5)c4)nc23)cc(F)c1CN1CCOCC1`, the results for the Potency in assay [5], in assay [1] and in assay [3] (HiBiT) were 12.6 µM (active), 11.2 µM (active) and 19.8 µM (active), respectively.

For the compound `Cc1cc(Nc2nc(N[C@@H](C)c3ccc(F)cc3)c(C#N)cc2F)n[nH]1`, the Potency in assay [4] is 7.08 µM (active); in assay [3] (HiBiT), 2.22 µM (active).
